From PubChem BioAssay (NCI)
This is part of a sample that, as a whole, favours compounds with a hit. Of some 83,000 tested, about 20% had one in any assay.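 Interpretation: 100, growth as untreated; towards 0, rising growth inhibition; 0, no net growth; 0 to -100, cell death. Compounds scoring below 10 were considered active.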 A number with no mark means an inactive call. Active and inactive are the calls of the source.

What was measured:
Test in all cases: NCI-60 one-dose screen, 48 h (100 = growth as untreated, 0 = no growth, -100 = all killed)
Details in all cases: 10 µM unless noted
[1] = tested on: HCT-15 colon
[2] = tested on: HT29 colon
[3] = tested on: SNB-75 CNS
[4] = tested on: SNB-19 CNS
[5] = tested on: U251 CNS
[6] = tested on: PC-3 prostate
[7] = tested on: SK-MEL-5 melanoma
[8] = tested on: UACC-62 melanoma
[9] = tested on: LOX IMVI melanoma
[10] = tested on: SK-MEL-28 melanoma

COc1ccc(C(=O)/C=C/c2ccccn2)c(O)c1
growth [1]: 39.7%
growth [2]: 72.2%
growth [3]: 78.1%
growth [4]: 73.1%
growth [5]: 87.5%
growth [6]: 95.5%
growth [7]: 95%
growth [8]: 90.8%
growth [9]: -54.9% (active)
growth [10]: 90.7%

Nc1nc(Nc2ccccc2)c2ncn(Cc3cc4c(cc3Br)OCO4)c2n1
growth [1]: 6.74% (active)
growth [2]: -34% (active)
growth [3]: 18.8%
growth [4]: 17.3%
growth [5]: 3.29% (active)
growth [6]: 16.2%
growth [7]: -6.17% (active)
growth [8]: 33.6%
growth [9]: 12.9%
growth [10]: 52%

CN(C)C(=S)Sc1ccc([N+](=O)[O-])cc1[N+](=O)[O-]
growth [1]: 5.29% (active)
growth [2]: -16.6% (active)
growth [3]: 57.4%
growth [4]: 83.2%
growth [5]: 6.55% (active)
growth [6]: 28.1%
growth [7]: 17.2%
growth [8]: 33.5%
growth [9]: -4.79% (active)
growth [10]: 75.1%

Cc1ccccc1-n1nnc(C(=O)Nc2nc3ccc(F)cc3s2)c1C
growth [1]: 61.1%
growth [2]: 73.2%
growth [3]: 64%
growth [4]: 63.7%
growth [5]: 76.8%
growth [6]: 47.5%
growth [7]: 24.5%
growth [8]: 59.2%
growth [9]: 75%
growth [10]: 57.3%

C[n+]1c(-c2ccccc2)c2cc(N)ccc2c2ccccc21
growth [1]: 101%
growth [2]: 31.5%
growth [3]: -0.792% (active)
growth [4]: -2.68% (active)
growth [5]: 11.6%
growth [6]: 58.4%
growth [7]: 0.275% (active)
growth [8]: 0.188% (active)
growth [9]: 40.2%
growth [10]: 10.4%

CCOC(=O)c1c[nH]n2c(=S)ncnc12
growth [1]: 102%
growth [2]: 100%
growth [3]: 90.7%
growth [4]: 96.1%
growth [5]: 102%
growth [6]: 117%
growth [7]: 105%
growth [8]: 97.5%
growth [9]: 96.4%
growth [10]: 108%

N#Cc1c(Cl)nc(SCC2CO2)nc1-c1ccccc1 (stereo not given)
growth [1]: 110%
growth [2]: 111%
growth [3]: 95.6%
growth [4]: 106%
growth [5]: 104%
growth [6]: 110%
growth [7]: 107%
growth [8]: 107%
growth [9]: 98.4%
growth [10]: 114%

CCCCCCCCN(CCCCCCCC)CC(O)c1ccc(Cl)c(C)c1Cl (stereo not given)
growth [1]: 80.1%
growth [2]: 42.2%
growth [3]: 86.8%
growth [4]: 93.2%
growth [5]: 91.3%
growth [6]: 72.9%
growth [7]: 101%
growth [8]: 89.2%
growth [9]: 53.5%
growth [10]: 106%

COc1ccc(-c2nc3ccccn3c2/C=C/C(=O)c2cc(OC)c(OC)c(OC)c2)cc1OC
growth [1]: 22.1%
growth [2]: 16.7%
growth [3]: 46.1%
growth [4]: 29.8%
growth [5]: 7.81% (active)
growth [6]: 26.1%
growth [7]: -86.7% (active)
growth [8]: 19.9%
growth [9]: 4.18% (active)
growth [10]: 29.1%

c1ccc(-c2nnc(-c3c[nH]c4ncccc34)s2)cc1
growth [1]: 83.4%
growth [2]: 106%
growth [3]: 59.6%
growth [4]: 91.7%
growth [5]: 93.2%
growth [6]: 81.6%
growth [7]: 91.6%
growth [8]: 81.2%
growth [9]: 97%
growth [10]: 99.6%

c1cc2ccc1CNCCN1CCNCc3ccc(cc3)Oc3ccc(cc3)CNCCN(CCNCc3ccc(cc3)O2)CCNCc2ccc(cc2)Oc2ccc(cc2)CNCC1
growth [1]: 95.4%
growth [2]: -74.7% (active)
growth [3]: -73.1% (active)
growth [4]: -91.2% (active)
growth [5]: -99.7% (active)
growth [6]: -85.5% (active)
growth [7]: 66.1%
growth [8]: -76% (active)
growth [9]: -94.1% (active)
growth [10]: 14.7%

Cn1cc(-c2noc(C(=O)c3cn(C)c4ncc(Br)cc34)n2)c2ccccc21
growth [1]: 97.7%
growth [2]: 105%
growth [3]: 77.9%
growth [4]: 96.6%
growth [5]: 93.8%
growth [6]: 92.3%
growth [7]: 95.6%
growth [8]: 89.3%
growth [9]: 96.8%
growth [10]: 101%

O=S(=O)(NCCNc1nccc(-c2c(-c3cccc(F)c3)nc3occn23)n1)c1ccc(C(F)(F)F)cc1
growth [1]: 95.5%
growth [2]: 62.3%
growth [3]: 59.6%
growth [4]: 98%
growth [5]: 92%
growth [6]: 55.2%
growth [7]: 92%
growth [8]: 76.2%
growth [9]: 95.8%
growth [10]: 78.7%

CC1=C/C(=C(\c2cc(C)c(O)c(C(=O)O)c2)c2c(Cl)cccc2Cl)C=C(C(=O)O)C1=O
growth [1]: 105%
growth [2]: 97.8%
growth [3]: 90.3%
growth [4]: 91.3%
growth [5]: 104%
growth [6]: 89%
growth [7]: 100%
growth [8]: 94.9%
growth [9]: 95.7%
growth [10]: 116%

O=C1Nc2ccccc2/C1=C/C(=O)c1ccc(N2CCCC2)cc1
growth [1]: 23.1%
growth [2]: -9.76% (active)
growth [3]: 23.3%
growth [4]: 57.2%
growth [5]: 4.98% (active)
growth [6]: 38.2%
growth [7]: 65.2%
growth [8]: 34.5%
growth [9]: -17% (active)
growth [10]: 76.5%

C#C[C@]1(O)CC[C@H]2[C@@H]3CC=C4c5nc(Nc6ccccc6[N+](=O)[O-])sc5CC[C@]4(C)[C@H]3CC[C@@]21C
growth [1]: 35.3%
growth [2]: 55.7%
growth [3]: 17.9%
growth [4]: 76.6%
growth [5]: 39.7%
growth [6]: 41.8%
growth [7]: 60.6%
growth [8]: 67.8%
growth [9]: 73.1%
growth [10]: 62.1%

CCOC(=O)n1cc(C2=C(c3ccc(OC)c(OC)c3)COC2=O)c2ccccc21
growth [1]: 7.9% (active)
growth [2]: 1.19% (active)
growth [3]: 13.9%
growth [4]: 32.6%
growth [5]: 23.6%
growth [6]: 12%
growth [7]: -38.9% (active)
growth [8]: 32.9%
growth [9]: 39.1%
growth [10]: 63.8%

C#C[C@]1(O)CC[C@H]2[C@@H]3CC=C4c5nc(Nc6ccc(OC)cc6OC)sc5CC[C@]4(C)[C@H]3CC[C@@]21C
growth [1]: -39.1% (active)
growth [2]: -12.8% (active)
growth [3]: -53.6% (active)
growth [4]: 31.2%
growth [5]: -2.51% (active)
growth [6]: -3.17% (active)
growth [7]: -92.2% (active)
growth [8]: -36.8% (active)
growth [9]: -78.3% (active)
growth [10]: -49.1% (active)

O=C1NC(=O)c2cc([N+](=O)[O-])cc3cccc1c23
growth [1]: 95.2%
growth [2]: 102%
growth [3]: 90.2%
growth [4]: 100%
growth [5]: 82.3%
growth [6]: 78.8%
growth [7]: 101%
growth [8]: 87%
growth [9]: 81.5%
growth [10]: 108%

COc1cc(C(=O)/C=C/c2c(-c3ccc(F)cc3)nc3sccn23)cc(OC)c1OC
growth [1]: 27.8%
growth [2]: 5.08% (active)
growth [3]: 32.3%
growth [4]: 10%
growth [5]: 5.59% (active)
growth [6]: 19.9%
growth [7]: -50.5% (active)
growth [8]: 23.3%
growth [9]: 15.6%
growth [10]: 52.2%

CCCCC(CC)COC(=O)C[N+](C)(C)CCOC(c1ccccc1)c1ccccc1 (stereo not given)
growth [1]: 96.2%
growth [2]: 28.3%
growth [3]: 10.8%
growth [4]: 40.7%
growth [5]: 30.8%
growth [6]: 19.5%
growth [7]: -79.8% (active)
growth [8]: -20.1% (active)
growth [9]: 1.39% (active)
growth [10]: 11.1%
